Inconclusive results are not listed. A structure can be active in one record and inactive in another. Calls of active or inactive are those of the source. Unless noted, calls come from the whole dose curve; as a rule, active = well fitted curve in the direction sought with a large enough effect in the repeat runs; inconclusive = weak or mixed curves; inactive = no such curve, though single readings can be large; an effect the other way counts as inactive or inconclusive.

The record followed here is PubChem BioAssay (Tox21).

Experiment [1] is described as follows: qHTS assay to identify small molecule antagonists of the sonic hedgehog signaling (Shh) pathway (AID 1259369; calls by dose curve; note: nearly all actives have a fitted effect of over 45% in size; note: potency is the fitted concentration of half-maximal effect). The gist of the method: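 Inhibition of Shh signalling is measured as reduced Gli1-response-element firefly luciferase output in an NIH/3T3-derived stable reporter clone stimulated with conditioned medium for 24hr.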
Experiment [2] has as its target Estrogen receptor beta (Homo sapiens) (UniProt Q92731). Kind of experiment: qHTS assay to identify small molecule agonists of the estrogen receptor beta (ER-beta) signaling pathway (AID 1259377; active = well fitted activation curve with a large enough effect in the signal ratio in the repeat runs, not every such curve was filed as active; the % refers to the signal ratio). The gist of the method: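 ER-beta-UAS-bla HEK293T (GripTite) cells carrying a UAS-driven beta-lactamase reporter, in medium with 2% charcoal-stripped FBS, were exposed to compounds for 16 hr at 37C; LiveBLAzer B/G FRET substrate was then added and fluorescence read after 2 hours at room temperature.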

For experiment [3] the target is unchanged. Kind of experiment: qHTS assay to identify small molecule antagonists of the estrogen receptor beta (ER-beta) signaling pathway (AID 1259378; active = well fitted inhibition curve with a large enough effect in the signal ratio in the repeat runs, not every such curve was filed as active; the % refers to the signal ratio; note: potency is the fitted concentration of half-maximal effect). The gist of the method:
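ER-beta-UAS-bla HEK293T (GripTite) cells in 2% charcoal-stripped FBS medium were preincubated 6 hr at 37C, dosed with compound, then stimulated with 1 nM E2 (final) for 16 hr; beta-lactamase reporter read by B/G FRET fluorescence after 2 hr substrate loading.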

A short description of experiment [4]: qHTS assay to identify small molecule agonists of the androgen receptor (AR) signaling pathway in the presence of an antagonist - cell viability counter screen (AID 1259379). Note: nearly all actives have a fitted effect of over 25% in size. Note: potency is the fitted concentration of half-maximal effect. The gist of the method:
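Fluorescence from CellTiter-Fluor, added after 15 hr and read 1 hr later, gave cell viability. Cells were MDA-kb2 exposed to compounds (15 concentrations) in the presence of 3.0uM nilutamide at 37C, 0% CO2.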

A short description of experiment [5]: qHTS assay to identify small molecule agonists of the estrogen receptor beta (ER-beta) signaling pathway - cell viability counter screen (AID 1259380). Note: nearly all actives have a fitted effect of over 30% in size. Note: potency is the fitted concentration of half-maximal effect. Put shortly:
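Same-well viability counter screen. Cells: ER-beta-UAS-bla HEK293T, plated 6 hr before compound, in 2% charcoal-stripped FBS. Compound exposure 16 hr, 37C; viability by CellTiter-Glo luminescence after 30 min at room temperature.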

A short description of experiment [6]: qHTS assay to identify small molecule antagonists of the estrogen receptor beta (ER-beta) signaling pathway - cell viability counter screen (AID 1259382). Note: nearly all actives have a fitted effect of over 55% in size. Note: potency is the fitted concentration of half-maximal effect. Put shortly:
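Following a 6 hr plating period, HEK293T cells carrying a UAS-driven beta-lactamase reporter under ER-beta control received compounds and 1nM E2 (final). After 16 hr at 37C and 2 hr substrate loading, CellTiter-Glo luminescence indicated viability.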

Experiment [7] deals with Estrogen receptor (Homo sapiens) (UniProt P03372). Kind of experiment: qHTS assay to identify small molecule agonists of the estrogen receptor alpha (ER-alpha) signaling pathway in the presence of an antagonist (AID 1259383; calls by dose curve; note: top concentration of the series differs between compounds; nearly all actives have a fitted effect of over 15% in size). The gist of the method: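 Cells are hormone-deprived for 5 days (charcoal-stripped FBS, no phenol red), plated for 24hr, spiked with 10.0nM ICI-182,780, then dosed at 15 concentrations. After 22hr at 37C, ONE-Glo luminescence reports ERE-luciferase activity.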

Experiment [8] can be described thus: qHTS assay to identify small molecule agonists of the estrogen receptor alpha (ER-alpha) signaling pathway in the presence of an antagonist - cell viability counter screen (AID 1259386).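 Note: series mostly up to about 92 µM; cells exposed to compounds for 22 h at 37 °C before the viability read; nearly all actives have a fitted effect of over 30% in size.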 Put shortly: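 Cells are starved of estrogens for 5 days in charcoal-stripped serum, seeded for 24hr and co-treated with ICI-182,780 (10.0nM final) and test compounds. After 22hr at 37C, viability is read as CellTiter-Fluor fluorescence.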

Experiment [9] deals with Progesterone receptor (Homo sapiens) (UniProt P06401). Kind of experiment: qHTS assay to identify small molecule agonists of the progesterone receptor (PR) signaling pathway (AID 1346784; calls by dose curve; note: nearly all actives have a fitted effect of over 30% in size). The gist of the method: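 PR-UAS-bla HEK 293T cells carrying a UAS-driven beta-lactamase reporter were seeded in medium with 2% charcoal-stripped FBS, preincubated 6 hr at 37C, then exposed to compounds in DMSO for 16 hr; agonism was read by LiveBLAzer B/G FRET fluorescence.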

Experiment [10] has the same target. Nature of the experiment: qHTS assay to identify small molecule antagonists of the progesterone receptor (PR) signaling pathway (AID 1346795; active = well fitted inhibition curve with a large enough effect in the signal ratio in the repeat runs, not every such curve was filed as active; the % refers to the signal ratio; note: potency is the fitted concentration of half-maximal effect). The gist of the method: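 PR-UAS-bla HEK293T cells carrying a UAS-driven beta-lactamase reporter were plated in medium with 2% charcoal-stripped FBS and rested 6 hr at 37C. Compounds were added with 1 nM R5020 (final) for 16 hr, then FRET substrate loaded 2 hr at room temperature.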

The nature of experiment [11]: qHTS assay to identify small molecule antagonists of the progesterone receptor (PR) signaling pathway - cell viability counter screen (AID 1346798). Note: series mostly up to about 92 µM; nearly all actives have a fitted effect of over 50% in size. The gist of the method:
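PR-UAS-bla HEK293T cells in medium with 2% charcoal-stripped FBS were treated with compounds plus R5020 for 16 hr at 37C. Cell viability was then read by CellTiter-Glo luminescence after 30 min at room temperature in the same wells.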

Experiment [12] can be described thus: qHTS assay to identify small molecule antagonists of the TGF-beta/Smad signaling pathway - cell viability counter screen (AID 1346824). Note: nearly all actives have a fitted effect of over 50% in size. The gist of the method:
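SBE-bla HEK 293T cells were plated overnight at 37 C, then given compounds in DMSO plus TGF-beta1 (added as 0.25 ng/mL solution) for 5 hr. After the bla read, CellTiter-Glo was added to the same wells and luminescence read after 30 min at room temperature.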

Experiment [13] is described as follows: qHTS assay to identify small molecule agonists of the TGF-beta/Smad signaling pathway - cell viability counter screen (AID 1346829). Note: top concentration of the series differs between compounds; nearly all actives have a fitted effect of over 45% in size. The gist of the method: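 After overnight seating at 37 C and 5% CO2, reporter cells got compounds for 5 hr and FRET substrate for 2 hr; cell viability then came from CellTiter-Glo luminescence.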
The nature of experiment [14]: qHTS assay to identify small molecule agonists of the TGF-beta/Smad signaling pathway (AID 1346859; active = well fitted activation curve with a large enough effect in the signal ratio in the repeat runs, not every such curve was filed as active; the % refers to the signal ratio; note: series mostly up to about 77 µM). The gist of the method:
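HEK 293T cells stably carrying a beta-lactamase reporter driven by the Smad binding element were seeded overnight, exposed to DMSO-dissolved compounds for 5 hr at 37 C, 5% CO2, then loaded with FRET substrate for 2 hr at room temperature.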

The target of experiment [15] is Thyrotropin-releasing hormone receptor (Homo sapiens) (UniProt P34981). Kind of experiment: qHTS assay to identify small molecule antagonists of the thyrotropin-releasing hormone receptor (TRHR) signaling pathway (AID 1346877; active = well fitted inhibition curve with a large enough effect in the repeat runs, not every such curve was filed as active; note: series mostly up to about 51 µM). Put shortly:
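Cells (TRHR-HEK293) are plated and kept 18 h at 37 °C/5% CO2. A calcium-sensitive dye is added for 2 h, compound follows for 5 min at room temperature, and TRH is then given at 1 nM final.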

The target is the same in experiment [16]. Nature of the experiment: qHTS assay to identify small molecule agonists of the thyrotropin-releasing hormone receptor (TRHR) signaling pathway (AID 1346891; calls by dose curve; note: series mostly up to about 58 µM). Put shortly: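 TRHR-expressing HEK293 cells were plated 18 h at 37 °C/5% CO2, loaded with calcium dye 2 h at 37 °C, then given compound in DMSO; fluorescence was read kinetically for 3 min at 1 s intervals.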

Experiment [17] deals with Androgen receptor (Homo sapiens) (UniProt P10275). Kind of experiment: qHTS assay to identify small molecule agonists of the androgen receptor (AR) signaling pathway in the presence of an antagonist (AID 1259381; calls by dose curve; note: nearly all actives have a fitted effect of over 15% in size). The gist of the method: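 Cells are MDA-kb2 (human breast carcinoma, MMTV-luc, AR/GR responsive). Nilutamide is present at 3.0uM final throughout; compounds are added at 15 concentrations and incubated 16hr at 37C before ONE-Glo luminescence detection.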

Experiment [18] is described as follows: qHTS assay to identify small molecule agonists or antagonists of the thyroid stimulating hormone receptor (TSHR) signaling pathway - wild type cell line counter screen (AID 1259384; calls by dose curve). The gist of the method: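 Wild-type HEK293 cells were plated 18 h at 37 C/5% CO2, pin-dosed with compound plus Ro20-1724 medium, held 30 min at room temperature, then given cAMP-d2 and anti-cAMP-cryptate; fluorescence was read after 1 h. Fifteen concentrations, triplicate.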

For experiment [19], the target named is Thyrotropin receptor (Homo sapiens) (UniProt P16473). Kind of experiment: qHTS assay to identify small molecule antagonists of the thyroid stimulating hormone receptor (TSHR) signaling pathway (AID 1259385; calls by dose curve; note: nearly all actives have a fitted effect of over 20% in size). The gist of the method: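 TSHR-HEK293 cells were plated and held 18 h at 37C/5% CO2, then given compound plus Ro20-1724 and stimulated with TSH at 1.5 ng/mL final. After 30 min at room temperature, cAMP was detected with cAMP-d2/anti-cAMP-cryptate (1 h) by fluorescence.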

The nature of experiment [20]: qHTS assay to identify small molecule agonists of the progesterone receptor (PR) signaling pathway - cell viability counter screen (AID 1346799; calls by dose curve; note: nearly all actives have a fitted effect of over 45% in size). The gist of the method: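 PR-UAS-bla HEK293T cells, 3,000 per well in medium with 2% charcoal-stripped FBS, were preincubated 6 hr at 37C, then exposed to compounds for 16 hr; viability was read as CellTiter-Glo luminescence after 30 min at room temperature.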

Sequence of Progesterone receptor (Homo sapiens) (P06401 whole entry, looked up): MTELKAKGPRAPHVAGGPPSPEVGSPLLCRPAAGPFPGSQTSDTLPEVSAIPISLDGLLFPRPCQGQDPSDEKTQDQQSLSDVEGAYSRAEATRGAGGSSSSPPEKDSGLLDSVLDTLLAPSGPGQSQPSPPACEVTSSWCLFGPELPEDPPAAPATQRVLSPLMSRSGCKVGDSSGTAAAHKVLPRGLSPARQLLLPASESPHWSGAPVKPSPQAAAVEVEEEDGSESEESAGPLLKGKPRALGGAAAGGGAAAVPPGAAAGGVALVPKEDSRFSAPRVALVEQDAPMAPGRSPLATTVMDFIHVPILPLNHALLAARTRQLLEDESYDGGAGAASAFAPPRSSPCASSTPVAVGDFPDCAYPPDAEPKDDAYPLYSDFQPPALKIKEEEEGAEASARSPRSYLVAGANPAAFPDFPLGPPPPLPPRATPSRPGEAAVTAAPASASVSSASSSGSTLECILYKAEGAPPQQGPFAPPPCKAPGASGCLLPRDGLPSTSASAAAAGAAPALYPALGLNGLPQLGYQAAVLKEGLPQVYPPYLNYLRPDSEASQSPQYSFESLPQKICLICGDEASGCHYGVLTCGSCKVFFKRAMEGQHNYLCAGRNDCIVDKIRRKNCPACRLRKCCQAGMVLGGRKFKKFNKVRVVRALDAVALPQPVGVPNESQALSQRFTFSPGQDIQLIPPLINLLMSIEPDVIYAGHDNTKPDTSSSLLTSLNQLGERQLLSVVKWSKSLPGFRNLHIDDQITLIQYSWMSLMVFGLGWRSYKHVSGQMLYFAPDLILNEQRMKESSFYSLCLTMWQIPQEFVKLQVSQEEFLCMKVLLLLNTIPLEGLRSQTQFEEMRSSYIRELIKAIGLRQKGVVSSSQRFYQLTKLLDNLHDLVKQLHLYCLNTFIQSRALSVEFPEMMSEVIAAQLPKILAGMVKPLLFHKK
Sequence of Thyrotropin receptor (Homo sapiens) (P16473 whole entry, looked up): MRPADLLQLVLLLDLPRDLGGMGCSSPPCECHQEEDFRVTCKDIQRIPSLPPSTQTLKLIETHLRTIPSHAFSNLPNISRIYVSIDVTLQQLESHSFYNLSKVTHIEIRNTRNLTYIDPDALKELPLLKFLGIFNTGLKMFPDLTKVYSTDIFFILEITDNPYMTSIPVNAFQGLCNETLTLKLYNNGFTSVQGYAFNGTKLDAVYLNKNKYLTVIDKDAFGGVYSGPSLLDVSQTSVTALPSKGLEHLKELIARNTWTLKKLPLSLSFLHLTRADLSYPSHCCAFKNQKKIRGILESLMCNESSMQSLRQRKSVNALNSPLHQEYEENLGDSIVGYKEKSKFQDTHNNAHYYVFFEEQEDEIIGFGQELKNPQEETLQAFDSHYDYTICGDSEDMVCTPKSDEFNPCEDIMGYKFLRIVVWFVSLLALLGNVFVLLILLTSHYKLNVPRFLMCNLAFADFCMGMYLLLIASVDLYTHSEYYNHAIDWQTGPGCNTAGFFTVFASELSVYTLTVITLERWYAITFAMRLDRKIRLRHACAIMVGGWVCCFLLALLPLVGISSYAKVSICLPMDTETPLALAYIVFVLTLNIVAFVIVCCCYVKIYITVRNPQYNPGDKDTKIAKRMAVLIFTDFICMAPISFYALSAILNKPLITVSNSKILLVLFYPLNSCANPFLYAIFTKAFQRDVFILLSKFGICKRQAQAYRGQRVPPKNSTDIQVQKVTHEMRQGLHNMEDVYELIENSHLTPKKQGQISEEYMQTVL
Sequence of Estrogen receptor (Homo sapiens) (P03372 whole entry, looked up): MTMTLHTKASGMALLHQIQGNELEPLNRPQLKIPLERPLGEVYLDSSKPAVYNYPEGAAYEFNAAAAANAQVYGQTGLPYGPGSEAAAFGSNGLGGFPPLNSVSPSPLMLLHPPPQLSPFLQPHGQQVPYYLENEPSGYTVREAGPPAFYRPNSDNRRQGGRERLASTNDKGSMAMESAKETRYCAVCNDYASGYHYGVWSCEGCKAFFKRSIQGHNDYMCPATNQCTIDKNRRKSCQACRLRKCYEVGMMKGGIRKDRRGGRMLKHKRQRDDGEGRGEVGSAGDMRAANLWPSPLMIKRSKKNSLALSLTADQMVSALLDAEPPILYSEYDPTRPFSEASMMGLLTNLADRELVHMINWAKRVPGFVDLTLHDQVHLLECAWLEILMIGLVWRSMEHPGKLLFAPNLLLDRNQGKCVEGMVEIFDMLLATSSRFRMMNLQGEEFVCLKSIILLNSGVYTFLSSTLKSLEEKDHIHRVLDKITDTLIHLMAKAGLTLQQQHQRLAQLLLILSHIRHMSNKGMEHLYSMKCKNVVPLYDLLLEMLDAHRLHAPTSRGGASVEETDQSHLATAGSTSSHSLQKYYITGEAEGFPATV
Sequence of Thyrotropin-releasing hormone receptor (Homo sapiens) (P34981 whole entry, looked up): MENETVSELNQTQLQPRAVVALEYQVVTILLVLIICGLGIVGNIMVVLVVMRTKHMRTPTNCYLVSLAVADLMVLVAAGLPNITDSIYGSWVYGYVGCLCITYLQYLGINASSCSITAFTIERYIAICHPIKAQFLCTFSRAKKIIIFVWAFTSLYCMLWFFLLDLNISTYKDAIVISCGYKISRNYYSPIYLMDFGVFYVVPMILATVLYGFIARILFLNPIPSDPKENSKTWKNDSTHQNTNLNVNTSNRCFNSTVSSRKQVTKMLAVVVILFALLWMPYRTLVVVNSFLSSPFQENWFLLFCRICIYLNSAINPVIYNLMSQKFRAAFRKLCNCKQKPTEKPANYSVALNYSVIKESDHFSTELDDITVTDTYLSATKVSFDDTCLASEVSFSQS
Sequence of Estrogen receptor beta (Homo sapiens) (Q92731 whole entry, looked up): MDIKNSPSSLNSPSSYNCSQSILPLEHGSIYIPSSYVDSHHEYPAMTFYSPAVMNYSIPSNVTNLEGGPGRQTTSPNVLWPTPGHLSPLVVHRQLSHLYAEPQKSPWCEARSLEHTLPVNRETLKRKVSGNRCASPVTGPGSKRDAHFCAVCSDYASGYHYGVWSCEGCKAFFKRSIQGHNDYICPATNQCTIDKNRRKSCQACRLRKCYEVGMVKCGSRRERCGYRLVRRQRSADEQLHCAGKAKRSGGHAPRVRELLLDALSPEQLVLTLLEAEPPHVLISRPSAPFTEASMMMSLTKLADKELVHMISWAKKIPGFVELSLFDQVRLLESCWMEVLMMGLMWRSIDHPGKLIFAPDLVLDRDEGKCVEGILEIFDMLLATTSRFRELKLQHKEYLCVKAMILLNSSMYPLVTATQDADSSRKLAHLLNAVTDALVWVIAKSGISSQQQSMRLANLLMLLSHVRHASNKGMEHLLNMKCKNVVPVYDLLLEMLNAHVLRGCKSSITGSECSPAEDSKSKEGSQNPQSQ
Sequence of Androgen receptor (Homo sapiens) (P10275 whole entry, looked up): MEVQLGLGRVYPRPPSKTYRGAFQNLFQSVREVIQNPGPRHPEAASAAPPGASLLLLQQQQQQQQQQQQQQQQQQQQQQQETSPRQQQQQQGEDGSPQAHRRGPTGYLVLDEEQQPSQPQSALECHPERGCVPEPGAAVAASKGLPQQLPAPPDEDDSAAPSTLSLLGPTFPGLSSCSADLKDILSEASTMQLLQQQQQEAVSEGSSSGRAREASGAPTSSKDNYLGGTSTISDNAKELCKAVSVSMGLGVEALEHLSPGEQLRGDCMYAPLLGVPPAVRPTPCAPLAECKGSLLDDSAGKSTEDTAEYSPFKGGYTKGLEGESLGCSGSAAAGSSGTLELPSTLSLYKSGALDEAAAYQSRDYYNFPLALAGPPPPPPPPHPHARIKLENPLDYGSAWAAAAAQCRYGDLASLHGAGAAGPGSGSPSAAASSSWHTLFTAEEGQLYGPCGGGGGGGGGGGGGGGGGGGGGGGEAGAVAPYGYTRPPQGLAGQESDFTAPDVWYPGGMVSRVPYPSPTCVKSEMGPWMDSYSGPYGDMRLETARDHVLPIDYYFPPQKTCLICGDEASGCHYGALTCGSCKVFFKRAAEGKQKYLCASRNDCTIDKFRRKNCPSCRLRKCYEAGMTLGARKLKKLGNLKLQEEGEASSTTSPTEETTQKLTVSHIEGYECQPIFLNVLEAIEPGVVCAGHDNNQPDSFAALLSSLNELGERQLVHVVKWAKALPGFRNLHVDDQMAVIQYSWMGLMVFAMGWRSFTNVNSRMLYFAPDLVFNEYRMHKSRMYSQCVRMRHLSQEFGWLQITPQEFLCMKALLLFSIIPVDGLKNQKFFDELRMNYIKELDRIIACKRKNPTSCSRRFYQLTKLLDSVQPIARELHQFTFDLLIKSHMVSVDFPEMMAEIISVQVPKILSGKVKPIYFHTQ

Consider `OC(c1ccc(Cl)cc1)(c1cncnc1)c1ccccc1Cl` (centres undefined), for which the Potency result in experiment [1], in experiment [2], in experiment [7], in experiment [8], in experiment [9] and in experiment [11] was “inactive” throughout. For the same molecule, the Potency entry in experiment [12], in experiment [13], in experiment [14] and in [15] was “inactive” each time. Further, the Potency was 24.3 µM (active) in [3]; 24.8 µM (active) and inactive in [4]; 49.4 µM (active) in experiment [5]; 62.2 µM (active) and inactive in experiment [6]; 13.7 µM (active) in experiment [10]. For the same molecule, the molecule was classed as inactive in experiment [16].
Regarding `COP(=S)(OC)Oc1ccc(Sc2ccc(OP(=S)(OC)OC)cc2)cc1`, the Potency in experiment [1] is 68.6 µM (active) and inactive; in [10], 54.5 µM (active) and inactive. Moreover, the Potency entry in experiment [2], in experiment [3], in [4], in [5], in [6] and in [7] was “inactive” in each case. Besides, the Potency result in experiment [18], in experiment [19], in [8], in experiment [11], in [20] and in experiment [12] was “inactive” each time. Further, the Potency entry in experiment [13], in experiment [14] and in experiment [15] was “inactive” each time. Besides, the outcome in [17] and in [16] was inactive.
On to `COc1ccc(C=O)cc1OC`, for which, in [1], the Potency was 24.6 µM (active). Also, the Potency result in experiment [2], in [3], in [4], in experiment [5], in experiment [6] and in [7] was “inactive” throughout. Besides, the Potency entry in experiment [8], in experiment [9], in experiment [20], in [12], in [13] and in [14] was “inactive” throughout. For the same molecule, the Potency result in experiment [15] is “inactive”. Also, the result in experiment [16] was inactive.
Consider `C=C(C)C#N`, for which the Potency result in experiment [1], in [2], in [3], in experiment [4], in [5] and in experiment [6] was “inactive” each time. For the same molecule, the Potency result in experiment [7], in experiment [18], in experiment [19], in experiment [8], in [9] and in experiment [10] was “inactive” in each case. The Potency result in [11], in [20], in [12], in experiment [13], in experiment [14] and in experiment [15] was “inactive” throughout. In addition, the molecule was classed as inactive in [16].
Consider `Oc1ccc(Cl)cc1Cl`, for which the Potency result in experiment [1], in experiment [2], in experiment [3], in experiment [4], in [5] and in experiment [6] was “inactive” throughout. Besides, the Potency result in [7], in experiment [8], in experiment [9], in experiment [10], in [11] and in experiment [20] was “inactive” each time. The Potency result in experiment [12], in [13] and in experiment [15] was “inactive” throughout. For the same molecule, in [16], the outcome was inactive.
For `CC(C)=CC1C(C(=O)OCc2cccc(Oc3ccccc3)c2)C1(C)C` (centres undefined), the Potency entry in experiment [1], in experiment [2], in experiment [3], in experiment [4], in [5] and in experiment [6] was “inactive” each time. Also, the Potency entry in [7], in [18], in experiment [19], in [8], in [10] and in experiment [11] was “inactive” in each case. Moreover, the Potency result in experiment [20], in experiment [13] and in experiment [15] was “inactive” each time. Moreover, in experiment [16], the result was inactive.
Take `CCOS(=O)(=O)OCC`: the Potency result in [1], in experiment [2], in experiment [3], in experiment [4], in experiment [5] and in experiment [6] was “inactive” each time. Further, the Potency result in experiment [7], in experiment [18], in experiment [19], in [8], in [9] and in experiment [10] was “inactive” in each case. The Potency result in [11], in [20], in [12], in experiment [13] and in experiment [15] was “inactive” in each case. For the same molecule, the call in experiment [16] was inactive.
